# Measurements published in paper PMC4336329 (PLoS ONE, 2015).
# The campaign covered roughly 310,000 compounds. About 14,000 (4.5%) showed an effect of 50% or more. Effects have a minus sign here. Shown is part of a subset that was picked to be rich in strong results.
# Biological target: human ether-à-go-go-related gene (hERG) potassium channel (human, UniProt Q12809)
# Assay: primary screen, population patch clamp on CHO cells stably expressing hERG; higher = less effect of the substance
# 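Also: peak tail current of the secondary pulse compared with the same well before compound.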
# Chain of human ether-à-go-go-related gene (hERG) potassium channel (Q12809 whole entry, looked up): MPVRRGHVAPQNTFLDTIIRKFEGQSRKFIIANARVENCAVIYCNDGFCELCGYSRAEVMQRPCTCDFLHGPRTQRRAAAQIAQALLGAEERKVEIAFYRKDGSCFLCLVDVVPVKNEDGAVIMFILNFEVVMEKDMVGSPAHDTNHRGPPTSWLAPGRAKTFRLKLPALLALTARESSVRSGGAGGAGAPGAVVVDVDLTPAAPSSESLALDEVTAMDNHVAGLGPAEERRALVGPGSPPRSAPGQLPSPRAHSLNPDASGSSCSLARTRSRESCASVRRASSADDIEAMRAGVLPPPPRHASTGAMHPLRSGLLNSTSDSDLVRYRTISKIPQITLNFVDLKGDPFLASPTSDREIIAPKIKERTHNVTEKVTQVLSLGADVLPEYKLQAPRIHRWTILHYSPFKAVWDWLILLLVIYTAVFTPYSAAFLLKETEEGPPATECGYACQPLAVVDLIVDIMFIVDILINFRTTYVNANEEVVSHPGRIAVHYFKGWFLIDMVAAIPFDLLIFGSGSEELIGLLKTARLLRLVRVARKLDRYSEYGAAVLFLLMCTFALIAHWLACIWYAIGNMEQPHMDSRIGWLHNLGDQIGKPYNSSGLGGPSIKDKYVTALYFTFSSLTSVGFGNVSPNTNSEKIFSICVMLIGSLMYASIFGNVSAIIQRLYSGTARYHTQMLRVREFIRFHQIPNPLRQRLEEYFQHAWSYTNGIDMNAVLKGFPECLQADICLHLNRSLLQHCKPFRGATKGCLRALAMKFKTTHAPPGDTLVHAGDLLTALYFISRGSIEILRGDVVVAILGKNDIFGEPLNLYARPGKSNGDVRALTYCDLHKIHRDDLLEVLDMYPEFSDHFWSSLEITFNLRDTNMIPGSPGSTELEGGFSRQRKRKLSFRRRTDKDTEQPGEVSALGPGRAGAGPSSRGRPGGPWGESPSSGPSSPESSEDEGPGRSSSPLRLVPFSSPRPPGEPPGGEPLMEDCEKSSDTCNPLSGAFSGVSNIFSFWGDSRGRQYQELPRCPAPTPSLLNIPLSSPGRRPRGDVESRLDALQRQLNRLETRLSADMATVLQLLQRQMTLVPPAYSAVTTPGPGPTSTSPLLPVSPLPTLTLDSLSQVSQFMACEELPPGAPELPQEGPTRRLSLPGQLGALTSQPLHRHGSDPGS
row,Compound,"hERG current change (%, negative = inhibition) at 10uM [%]"
1,CCN1CCN(c2ccc(NC(=O)c3ccccc3F)cc2Cl)CC1,-70.1
2,O=C(OCCN1CCN(C2=NS(=O)(=O)c3ccccc32)CC1)c1ccccc1F,-16.9
3,COc1ccc(C2=NOC(Cn3nc(C(=O)NCc4cccs4)cc3-c3ccccc3)C2)cc1 (centres unmarked),-51.3
4,CC(=O)Nc1ccc(NC(=O)COC(=O)c2cc([N+](=O)[O-])ccc2N2CCOCC2)cc1,0.326
5,O=C(Nc1cnn(Cc2ccccc2)c1)c1cc2nc(-c3ccco3)cc(C(F)(F)F)n2n1,7.2
6,c1coc(-c2cc(C3CCNCC3)[nH]n2)c1,15.5
7,N#Cc1ccccc1OCC(=O)NCCNC(=O)COc1ccccc1C#N,-10.1
8,O=C(O)C1CC=CCC1C(=O)Nc1ccc(Oc2ccc(Cl)cc2)cc1 (centres unmarked),7.55
9,N#CC1(c2ccccc2)CCC(NCCc2ccccc2)CC1.O=C(O)C(=O)O (centres unmarked),-69.5
10,NS(=O)(=O)c1ccc(NC(=O)CSc2nnc(C3CC3)n2C2CC2)cc1,22
11,CC(C)Cn1c(N)c(C(=O)COC(=O)c2cc(-c3ccccc3)nc3ccccc23)c(=O)n(C)c1=O,-8.18
12,CCn1c2ccccc2c2cnc(N=CN(C)C)c(C#N)c21,-24
13,COc1ccc(-c2csc(-c3cc4ccccc4oc3=N)n2)cc1,-4.44
14,O=S(=O)(Nc1ncccn1)c1ccc(NC(=S)N2CCN(Cc3ccc(F)cc3Cl)CC2)cc1,22
15,CCOC(=O)c1nnn(-c2nonc2-c2ccccc2)c1C,-25.2
16,Cc1ccc(Nc2nc(N)nc(CCl)n2)cc1,1.76
17,Fc1ccc(N=c2ssnc2Cl)c(F)c1,22.1
18,CC(C)(C)c1ccc(/C=C(\c2nc3ccccc3[nH]2)S(=O)(=O)c2ccccc2)cc1,0.84
19,CNC(=O)NC(=O)CSc1nnc(-c2ccco2)n1Cc1ccccc1,-8.53
20,Cc1ccc(CCNC(=O)C2CCC(=O)N(Cc3cccc(F)c3)C2)cc1 (centres unmarked),-4.64
21,CCOC(=O)C1CCN(S(=O)(=O)c2ccc(CNC(=O)c3ccccc3)s2)CC1,-50.3
22,C[C@H](NC(=O)N1CCn2c1nc1ccccc12)C(=O)NCc1ccc(F)cc1,-29.6
23,S=C(NCc1ccccc1)N1CCN(C(=S)NCc2ccccc2)CC1,12.9
24,O=C(NC1CCN(Cc2ccccc2)CC1)C(NS(=O)(=O)c1cccc2nsnc12)c1ccccc1 (centres unmarked),-44.6
25,Cc1cc(NCCCN2CCOCC2)n2nc(C)c(-c3ccccc3)c2n1,-14.6

row,Compound,"hERG current change (%, negative = inhibition) at 10uM [%]"
1,Cc1ccc(NC(=O)CCl)c(C)c1,21.6
2,CN(CCC#N)C(=O)COC(=O)[C@H](Cc1ccccc1)N1C(=O)c2ccccc2C1=O,-2.25
3,Cc1cccc(S(=O)(=O)c2c(N)n(/N=C/c3cccnc3)c3nc4ccccc4nc23)c1,-4.67
4,COc1ccc(N2CCN(Cc3nc(N)nc(Nc4ccc(C)c(Cl)c4)n3)CC2)cc1,-63.1
5,Cn1cnnc1Sc1ccc(S(C)(=O)=O)cc1[N+](=O)[O-],13
6,CC(C)CCNC(=O)CCCc1ccccc1,14.5
7,CC1(C)CC(=O)C2=C(C1)N(c1cccnc1)C(N)=C(C#N)C2c1cccs1 (centres unmarked),-5.86
8,CC(NCC(O)COc1ccc(Br)cc1)c1ccccc1.Cl (centres unmarked),0.452
9,CC(C)CN(C)Cc1c(C(=O)N2CCc3ccccc3C2)nc2ccc(Cl)cn12,-53.2
10,COc1ccc(CCNc2ccc(C(CC(N)=O)NC(=O)Cc3cccc4ccccc34)cc2[N+](=O)[O-])cc1 (centres unmarked),4.29
11,COc1cccc(N2C(=O)/C(=C/c3ccc(C)o3)C(=O)NC2=S)c1,15
12,N#Cc1nc(COc2ccccc2Cl)oc1NCc1cccnc1,-51.2
13,O=C(c1ccc(OC2CCN(CCc3ccccc3)CC2)cc1)N1CCCC(O)C1 (centres unmarked),-2.05
14,CC(=O)Nc1ccc(/C=N/NC(=S)NC(C)C)cc1,21.3
15,Cc1cccc2cc3ccccc3nc12,4.66
16,Cl.OC(COCC1COc2ccccc2O1)CN1CCN(c2ccc(F)cc2)CC1 (centres unmarked),-79.3
17,CCn1c(=Nc2ccc(N3CCOCC3)cc2)ccc2ccccc21,-66.8
18,Cc1ccc(S(=O)(=O)N(C)C)cc1NC(=O)C(C)OC(=O)c1ccc2ccccc2n1 (centres unmarked),-26.8
19,COc1cccc(CN(C)C(=O)CSCC(=O)Nc2cc(C)on2)c1OC,11.6
20,CC1CCN(CCc2nc3cc(NC(=O)NC4CCCCC4)ccc3n2C)CC1,-15.1
21,CCOc1ccc(S(=O)(=O)n2cc(-c3ccccc3)c(N)n2)cc1,5.5
22,Cc1ccc(C(=O)NCCN2CCOCC2)cc1S(=O)(=O)N1CCCCC1,-20.7
23,NC(=O)Cn1cc(C(=O)c2cccs2)c2ccccc21,-2.95
24,COc1ccc(/C=C(\NC(=O)c2cccs2)C(=O)Nc2cccc3ccccc23)cc1OC,-7.06
25,COc1ccc(OCCCC(=O)NNC(=O)CCN2CCN(c3ccccc3)CC2)cc1,7.89
